In PubChem BioAssay (NCATS):
Inconclusive results are not listed. Active and inactive are the calls of the source. Calls come from the whole dose curve; as a rule, active = well fitted inhibition curve with a large enough effect; inconclusive = small, poorly fitted or top-dose-only effect; inactive = flat fitted curve, though single readings scatter.
% is set by controls: 0 for no effect and ±100 for the full control effect.

Each molecule was assayed against Phospholipid hydroperoxide glutathione peroxidase GPX4 (Homo sapiens) (UniProt P36969) (assay: Primary qHTS Assay for Inhibitors of Recombinant Selenoprotein Glutathione Peroxidase 4 (GPX4) (AID 1845192; note: nearly all actives have a fitted effect of over 65% in size)). Conditions: recombinant GPX4, GR-coupled NADPH fluorescence, 15 min; series mostly up to 50 µM; activity change, negative = inhibition: at the top concentration.
Chain of Phospholipid hydroperoxide glutathione peroxidase GPX4 (Homo sapiens) (P36969 whole entry, looked up): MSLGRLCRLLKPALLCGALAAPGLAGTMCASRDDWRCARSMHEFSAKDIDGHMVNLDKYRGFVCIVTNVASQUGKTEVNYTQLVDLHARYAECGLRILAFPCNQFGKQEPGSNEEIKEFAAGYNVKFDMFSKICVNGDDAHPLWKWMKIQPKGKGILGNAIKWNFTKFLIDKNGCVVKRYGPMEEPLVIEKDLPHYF
Procedure, shortened: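 GR-coupled assay: recombinant GPX4 preincubated 30 min with compound at room temperature; final 200 nM GPX4, 1 mM GSH, 0.5 mM cumene hydroperoxide, 0.5 mM NADPH, 100 nM GR, 0.01% BSA, pH 7.5 Tris. NADPH fluorescence (340/450 nm) read at 0 and 15 min.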
`O=C(O)[C@@H]1CCCN1` was tested, and the “outcome” value was “inactive”.
With `CCn1c(N)c(C(=O)NC)c(=O)c2ccc(C#C[C@@](C)(O)COC)nc21` the “activity change, negative = inhibition” value was -7.89% (inactive).
`NCCNc1ccc(NCCN)c2c1C(=O)c1ccncc1C2=O` was tested, and the “activity change, negative = inhibition” value was -15.3% (inactive).
`CCC=CCC=CCC=CCCCCCCCC(=O)O` was tested, and the “activity change, negative = inhibition” value was -15.9% (inactive).
